Our source for the growth inhibition values is PubChem BioAssay (NCI).

About 79,000 compounds went through this panel and 15% of them were active in at least one assay; those are over-represented in the sample as a whole. Unmarked numbers belong to inactive results. Activity calls are given as the source filed them. Cut-off read from the data, not from the text of the source: active = growth inhibition above about 70%; inactive = the rest.

Assay [1] in a line: NCI Yeast Anticancer Drug Screen. Data for the rad50 strain (AID 155).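 Note: 0% = growth of vehicle-only cultures of the same strain.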 To be noted: S. cerevisiae rad50 strain growth inhibition; at 50.0 µM; stronger effect = higher value. A digest of the protocol: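 Inhibition values express reduced yeast growth in compound-treated cultures relative to vehicle-treated controls.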
Assay [2] can be described thus: NCI Yeast Anticancer Drug Screen. Data for the mec2-1 strain (AID 157). The note with it: S. cerevisiae mec2-1 strain, at 50.0 µM, stronger effect = higher value. A digest of the protocol:
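Each compound was tested on mec2-1 yeast, a strain altered in DNA damage repair or cell cycle control. Growth inhibition is reported relative to vehicle.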

Assay [3] can be described thus: NCI Yeast Anticancer Drug Screen. Data for the sgs1 mgt1 strain (AID 161).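 Note: 0% = growth of cultures given vehicle only.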 To be noted: S. cerevisiae sgs1 mgt1 strain, at 50.0 µM, stronger effect = higher value. A digest of the protocol: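 Test agents were incubated with a DNA-repair-mutant yeast strain. Growth was then read and compared against vehicle-treated controls.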
Assay [4] in a line: NCI Yeast Anticancer Drug Screen. Data for the cln2 rad14 strain (AID 165).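 Note: 0% = growth equal to vehicle treated cultures.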 The note with it: S. cerevisiae cln2 rad14 strain, at 50.0 µM, stronger effect = higher value. In outline:
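Test compounds were added to cln2 rad14 yeast cultures; inhibition of growth was then determined by comparison with vehicle treatment.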

Assay [5] is described as follows: NCI Yeast Anticancer Drug Screen. Data for the bub3 strain (AID 167). To be noted: S. cerevisiae bub3 mutant strain, at 50.0 µM, stronger effect = higher value. In outline:
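Steps: expose the mutant yeast strain to compound; grow alongside vehicle-treated cultures; measure growth; express inhibition against the vehicle cultures.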

Assay [6] is described as follows: NCI Yeast Anticancer Drug Screen. Data for the mlh1 rad18 strain (AID 175). To be noted: S. cerevisiae mlh1 rad18 strain growth inhibition; at 50.0 µM; stronger effect = higher value. In outline: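 Inhibition values reflect reduced growth of mutant yeast versus vehicle-treated controls following compound exposure; the mutations affect DNA damage repair.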

For the compound `C1=C2CCc3ccc(o3)CCC(=C1)O2`, the growth inhibition in assay [1] was 7.55%; in assay [2] it was 14.8%; in assay [3], 10.2%; in assay [4], -23.7%; in assay [5], -0.05%; in assay [6], 1.35%.

Take `CCOc1c(N=Nc2cccc(Cl)c2)c(-c2ccccc2)nn1C(N)=S`: the growth inhibition is -3.4% in assay [1]; -10.3% in assay [2]; -24.2% in assay [3]; 2.15% in assay [4]; 35.5% in assay [5]; 20.8% in assay [6].

For `c1ccc(-c2nnsc2-c2ccccc2)cc1`, the growth inhibition in assay [1] was 17.5%; in assay [2], -4.35%; in assay [3], 27.6%; in assay [4], 10.8%; in assay [5], -3.9%; in assay [6], 20.4%.

As to `Fc1nc(F)nc(-c2c3ccccc3c3n2CCS3)n1`, the growth inhibition in assay [1] was 1.65%; in assay [2], 14.1%; in assay [3] it was 9.1%; in assay [4], 15.3%; in assay [5], 4.7%; in assay [6], 7.2%.

`O=C1CCCNC(=O)CCCN1`: the growth inhibition in assay [1] was 15%; in assay [2], -9.55%; in assay [3], -5.45%; in assay [4], -40.5%; in assay [5] it was -14.3%; in assay [6], -5.9%.

`CCOC(=O)C1Oc2ccccc2OC1C` (stereo unspecified): the growth inhibition is 24.5% in assay [1]; -15.7% in assay [2]; 9.45% in assay [3]; 12.9% in assay [4]; 16.3% in assay [5]; 3.85% in assay [6].

Take `O=C1C(N=Nc2ccc([N+](=O)[O-])cc2)Sc2nc3ccccc3n21` (stereo unspecified): the growth inhibition is 25.8% in assay [1]; -39.9% in assay [2]; 7.6% in assay [3]; -14.5% in assay [4]; -2.2% in assay [5]; 12.2% in assay [6].

Regarding `CC1CC[C@]2(C(=O)O)CCC3(COC(=O)/C=C\c4ccc(O)cc4)C(=CCC4[C@@]5(C)CC[C@H](O)C(C)(C)C5CC[C@]43C)[C@@H]2[C@H]1C` (stereo partly specified), the growth inhibition was -1.9% in assay [1]; 1.35% in assay [2]; -1.65% in assay [3]; 5.55% in assay [4]; -3.1% in assay [5]; -17.8% in assay [6].

Take `CCCCCCCCCCCCCCCCCCCCCCOC(=O)CCC(=O)OCCCCCCCCCCCCCCCCCCCCCC`: the growth inhibition was 17.2% in assay [1]; -44.3% in assay [2]; 17.4% in assay [3]; -0.95% in assay [4]; -10.8% in assay [5]; 5.75% in assay [6].

With `CCCC1(C(OC)OC)NC(=O)N(Cc2ccccc2)C1=O` (stereo unspecified), the growth inhibition in assay [1] was 4.45%; in assay [2] it was -5.15%; in assay [3], 5.15%; in assay [4] it was -19.7%; in assay [5] it was -2.1%; in assay [6], 4.75%.

In the case of `O=c1ccn(C2OC(C(O)CO)C(O)C2O)c(=O)[nH]1` (stereo unspecified), the growth inhibition was -4.95% in assay [1]; -2.55% in assay [2]; 5.45% in assay [3]; -60.8% in assay [4]; -8.15% in assay [5]; 9.25% in assay [6].

For `CC1=CCC2(C#N)CCC1C2O` (stereo unspecified), the growth inhibition was 15.2% in assay [1]; 17.8% in assay [2]; 8.1% in assay [3]; 22.4% in assay [4]; 10.4% in assay [5]; 17.6% in assay [6].

In the case of `O=C1OC(Nc2ccccc2)C(Cl)=C1Cl` (stereo unspecified), the growth inhibition was 38.1% in assay [1]; 13.8% in assay [2]; 22.5% in assay [3]; 20.3% in assay [4]; 6.2% in assay [5]; -0.15% in assay [6].

For the compound `[O-][N+](O)=C1c2ccccc2-c2ccccc21`, the growth inhibition in assay [1] is 7.4%; in assay [2], 2.95%; in assay [3], 0.65%; in assay [4] it was -21.4%; in assay [5], 3.75%; in assay [6] it was 11.1%.

For `CCOC(=O)CNc1c(OCc2ccccc2)c(=O)c1=O`, the growth inhibition in assay [1] was -8.05%; in assay [2], -10.8%; in assay [3], -18.1%; in assay [4] it was -3.65%; in assay [5] it was -16.2%; in assay [6], 5.8%.

Turning to `C=C(C)C1CCC2(C)CC3C(=C)CC(O)C(O)C3(C)CCC12` (stereo unspecified), the growth inhibition was 48.2% in assay [1]; 88.8% (active) in assay [2]; 90.8% (active) in assay [3]; 90% (active) in assay [4]; 90.2% (active) in assay [5]; 89.5% (active) in assay [6].

For the compound `CCCC1CC(=O)NC1C(=O)O` (stereo unspecified), the growth inhibition was -8.75% in assay [1]; -7.85% in assay [2]; -6.85% in assay [3]; -21.9% in assay [4]; -5.25% in assay [5]; -24.4% in assay [6].

For `O=C1c2ccccc2C(=O)c2cc(Br)ccc21`, the growth inhibition in assay [1] is -6.75%; in assay [2], -21.6%; in assay [3], 12.4%; in assay [4], -110%; in assay [5], -16.2%; in assay [6], 0.2%.

Turning to `O=[N+]([O-])c1ccc(OP(=O)(O)O)cc1`, the growth inhibition in assay [1] was -5.9%; in assay [2], 13.3%; in assay [3], -9.85%; in assay [4], 20.2%; in assay [5], 8.95%; in assay [6] it was -10.2%.

Consider `CCCCCCCCCCCCCCCCS(=O)(=O)N/N=c1\cc(-c2ccccc2Cl)c2ccccc2n1C`, for which the growth inhibition was -0.15% in assay [1]; -16.9% in assay [2]; 1.95% in assay [3]; 6.45% in assay [4]; -11.1% in assay [5]; 3.35% in assay [6].

On to `C=C1[C@@H]([C@@]2(C)C=CC(=O)C(C)(C)[C@@H]2CC(=O)OC)CC[C@@]2(C)C(c3ccoc3)OC(=O)[C@H]3O[C@]132` (stereo partly specified), for which the growth inhibition in assay [1] was -3.35%; in assay [2], -1.5%; in assay [3] it was 16.9%; in assay [4], 15.5%; in assay [5], 16.4%; in assay [6], -34.5%.
